Screening data from PubChem.
Giardia kill – kills Giardia lamblia. activity change, % at 7.66 µM, hits read low. 0.15% of 340,000 active. Giardia lamblia trophozoite viability; in the data active means activity change below about -80%; inconclusive means between about -30% and that limit;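 further: parasites exposed to compound for two days anaerobically before the ATP read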
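Anaerobic 48 hrs incubation at 37 deg C of 100 trophozoites/well with test compounds; ATPLite 1-Step luminescence, 15-30 min RT, reports cellular ATP as viability.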
TDP1 block – blocks human tyrosyl-DNA phosphodiesterase 1. Q9NUW8. recombinant TDP1, AlphaScreen DNA substrate cleavage. Potency, µM (highest dose often 130 µM), actives largely listed as inhibitors. 0.28% of 350,000 active; further: nearly all actives have a fitted effect of over 40% in size
Target sequence (Q9NUW8 whole entry, looked up): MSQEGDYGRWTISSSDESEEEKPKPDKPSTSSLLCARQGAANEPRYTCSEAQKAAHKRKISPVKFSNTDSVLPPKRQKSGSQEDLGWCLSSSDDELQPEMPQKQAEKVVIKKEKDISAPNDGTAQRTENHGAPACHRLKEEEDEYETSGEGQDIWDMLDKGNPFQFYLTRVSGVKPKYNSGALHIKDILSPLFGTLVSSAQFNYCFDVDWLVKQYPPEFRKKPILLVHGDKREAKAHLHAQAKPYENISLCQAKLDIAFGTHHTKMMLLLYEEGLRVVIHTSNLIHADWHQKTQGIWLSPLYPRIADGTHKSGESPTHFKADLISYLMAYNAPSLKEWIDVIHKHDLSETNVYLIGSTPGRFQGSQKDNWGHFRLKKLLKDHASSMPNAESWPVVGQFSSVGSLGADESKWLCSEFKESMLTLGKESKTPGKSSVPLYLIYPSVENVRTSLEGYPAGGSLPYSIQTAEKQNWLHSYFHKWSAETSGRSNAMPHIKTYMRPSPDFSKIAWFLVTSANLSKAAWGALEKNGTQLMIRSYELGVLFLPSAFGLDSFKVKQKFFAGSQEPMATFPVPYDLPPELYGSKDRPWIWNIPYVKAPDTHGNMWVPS
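AlphaScreen read-out: signal falls as enzyme removes the 3' tyrosine-FITC from a 5'-biotinylated DNA oligo (15 nM, 5 min, RT). Enzyme was E. coli-made recombinant Tdp1 at 1 nM, exposed to compound for 15 min beforehand; beads 10 ug/ml, 10 min.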
ELG1 DNA repair – blocks ELG1-dependent DNA repair in HEK293T cells | HEK293T ELG1-luciferase reporter, luminescence, 16 h; DNA damage induced by 5-fluorouridine | Potency, µM (doses to about 46.1 µM), usual class: inhibitors | 2.3% of 330,000 active | AID 504467; further: nearly all actives have a fitted effect of over 55% in size
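Step one: seed 2,000 cells per well. Step two: pin-transfer compound or DMSO alongside 5-fluorouridine. Step three: incubate 16 hr, 37 °C, 5% CO2. Step four: add ONE-Glo, wait 30 min, read luminescence.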
DT40 TDP1 no CPT – qHTS for Inhibitors of human tyrosyl-DNA phosphodiesterase 1 (TDP1): qHTS in cells in absence of CPT; Potency, µM (series often up to 46.2 µM), hits mostly inhibitors; 15% of 420,000 active; DT40 Tdp1-/- hTDP1 cells, no CPT, ATP luminescence, 48 h; further: nearly all actives have a fitted effect of over 55% in size
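Growth kinetics read by CellTiter-Glo luminescence after ≥48 hr at 37 °C. Cells: DT40 Tdp1-/- stably carrying human TDP1, 400 per well, compound exposure in the absence of CPT (DMSO vehicle).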
DT40 TDP1 CPT – growth inhibition of DT40 Tdp1-/-;hTDP1 cells with camptothecin (screen for TDP1 inhibitors); Potency, µM (titrated, usually from 46.2 µM), hits mostly inhibitors; 12% of 420,000 active; AID 686979; chicken DT40 Tdp1-/-;hTDP1 cells + 20 nM CPT, ATP luminescence, 48 h; further: nearly all actives have a fitted effect of over 55% in size
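Chicken DT40 Tdp1-/- cells stably complemented with human TDP1 were seeded at 400 cells/well in medium containing 20 nM camptothecin, exposed to pin-transferred compounds, and grown at 37 °C for at least 48 hr. Viability was read as ATP luminescence.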
IL-1B inflam inh – inflammasome signaling inhibition, IL-1 beta readout. THP-1 LPS/ATP IL-1B secretion, AlphaLISA, 16 h; stronger effect = lower value. activity change, % at 57.5 µM. 4.7% of 360,000 active. AID 743279; in the data active means activity change below about -50%; inconclusive means mostly about -30% to -49%
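THP-1 cells pretreated 1 hr with compounds (up to 57.5 uM final), then stimulated with LPS (250 ng/mL final) plus ATP (1.25 mM final); secreted IL-1B measured by AlphaLISA after 16 hr, decreased signal indicating inhibition.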
A number is an active result; - = inactive; ? = inconclusive; . = not tested or not shown; [ ] = dose if it differs, or a comment. Compounds with a hit are over-represented: about 19% of the library has one in this group of screens. Unless noted, the call rests on the fitted dose curve; in most records, active means well fitted curve in the direction sought with a large enough effect; inconclusive means small, poorly fitted or top-dose-only effect, or another doubt; inactive means no such curve, though single readings can be large; an effect the other way counts as inactive or inconclusive.

SMILES	Giardia kill	TDP1 block	ELG1 DNA repair	DT40 TDP1 no CPT	DT40 TDP1 CPT	IL-1B inflam inh
NNC(=O)CN1C(=O)CN=C(c2ccccc2)c2cc(Br)ccc21	-	-	-	-	-	.
CCOC(=O)c1oc2ccc(S(=O)(=O)n3nc(-c4ccc(Br)cc4)cc3N)cc2c1C	.	-	.	12µM	21µM	.
CC(O)CNc1ccc([N+](=O)[O-])c2cccnc12 (stereo not given)	-	-	-	?	-	-
COc1ccc(C(Nc2cccc([N+](=O)[O-])c2)P(=O)(OC(C)C)OC(C)C)cc1 (stereo not given)	-	.	-	16µM	16µM	-
C#C[C@]1(O)CC[C@H]2[C@@H]3CCC4=CC(=O)CCC4=C3C=C[C@@]21CC	.	.	.	9.4µM	13µM	.
COc1cccc(OCCNC(=O)c2cc([N+](=O)[O-])cc([N+](=O)[O-])c2)c1	-	-	?	-	-	-
C1=C(c2c[nH]c3ccccc23)CCNC1	.	-	-	.	.	.
O=C(CNC(=O)OCc1ccccc1)Nc1ccc(Br)cc1C(=O)c1ccccc1Cl	-	-	?	?	?	-
COC(=O)C1=C(c2cc3ccccc3o2)C[C@@H]2CC[C@H]1N2C(=O)N1CCC(C)CC1	-	.	.	2.9µM	4.6µM	-
COC(=O)C1=C(c2ccc(OCc3ccccc3)cc2)C[C@@H]2CC[C@H]1N2C(=O)NCc1ccccc1C(F)(F)F	.	.	.	11.6µM	16.4µM	-
CCCSc1ncc(Cl)c(C(=O)N(Cc2ccccc2)c2ccc(OC)cc2)n1	.	-	.	4.6µM	7.3µM	.
O=c1c2ccccc2nc(/C=C\c2cccc(Br)c2)n1-c1ccc(O)cc1	.	-[12.3 µM]	.	?	?	.
COc1ccccc1-n1c(/C=C/c2ccccc2)nc2ccccc2c1=O	.	-	.	26µM	?	.
CN[C@H]1C[C@H]2O[C@@](C)([C@H]1OC)n1c3ccccc3c3c4c(c5c6ccccc6n2c5c31)C(=O)NC4	.	-	0.517µM	.	.	.
CN1CN(c2ccccc2)C2(CCN(CCCSc3ccccc3NC(=O)/C=C/c3ccccc3)CC2)C1=O	?	.	.	?	?	-71.3
CCC(C)C(=O)OC1C2CC3=C4CC(=O)OC(c5ccoc5)[C@]4(C)CCC3[C@@](C)(C2=O)C(CC(=O)OC)C1(C)C (stereo not given in full)	.	-	.	?	?	.
OC12C3C4CC5C6C4C1C6C(C53)N2CCc1cccc(F)c1 (stereo not given)	.	-	.	.	.	.
C=C1C(O)[C@@H]2O[C@]3(CC[C@H](/C=C/C(C)[C@@H]4CC(C)=CC5(O[C@H](C[C@@](C)(O)C(=O)O)CCC5O)O4)O3)CC[C@H]2O[C@@H]1C(O)CC(C)[C@H]1OC2(CCCCO2)CCC1C (stereo not given in full)	-	-	0.0517µM	0.146µM	0.164µM	?
COc1ccccc1CNC(=O)CCC1N=C2c3ccccc3N=C(SCc3cccc(Cl)c3)N2C1=O (stereo not given)	.	-	.	?	?	.
CCNC(=O)C1OC(n2cnc3c(N)ncnc32)C(O)C1O (stereo not given)	-	.	.	-	-	?
ClCC1CO1 (stereo not given)	.	-	.	-	-	.
N[C@@]1(C(=O)O)CC[C@H](C(=O)O)C1	.	-	.	-	-	.
Clc1ccc(N2CC3CCC(C2)N3)nn1	.	-	.	.	.	.
COc1ccccc1C(=O)C1CCCN(Cc2cnc(C)s2)C1 (stereo not given)	-	-	?	20.6µM	?	-
CCN(CC)CCCCN1c2ccccc2Oc2ccc(Cl)cc21	.	-	.	.	.	.
SMILES	Giardia kill	TDP1 block	ELG1 DNA repair	DT40 TDP1 no CPT	DT40 TDP1 CPT	IL-1B inflam inh
COc1ccccc1-c1nn2c(=O)cc(CN3CCN(C(=O)COc4ccccc4Cl)CC3)nc2s1	.	-	.	21µM	?	.
c1ccncc1	.	-	.	.	.	.
O=S(=O)(Cl)c1ccccc1	.	-	.	.	.	.
CCc1ccc(NC(=O)CN2C(=O)C3(SCC(=O)N3c3ccc(F)c(F)c3)c3ccccc32)cc1 (stereo not given)	.	-	.	?	18µM	.
COC(=O)C1=C(c2ccc(OCc3ccccc3)cc2)C[C@@H]2CC[C@H]1N2C(=O)NCc1ccc(F)cc1	.	.	.	23.1µM	14.6µM	?
CCC(=O)O[C@H]1CC[C@H]2[C@@H]3CCC4=CC(=O)CC[C@]4(C)[C@H]3CC[C@]12C	-	-	.	?	?	-71.6
Cc1ccc(C)c(CN2C(=O)c3ccccc3Sc3ccc(C(=O)N4CCC5(CC4)OCCO5)cc32)c1	.	-	.	20.6µM	?	.
O=C(Nc1ccc(Cl)cc1)OC1CN2CCC1CC2 (stereo not given)	-	-	?	-	-	-52.0
Cc1ccc(OC(F)F)c(N2C(=O)C3C4CCC(O4)C3C2=O)c1 (stereo not given)	-	-	?	-	-	-
CN1CCc2cc3c(cc2C1)OCO3	-	.	.	-	-	-
CCOc1cc2[nH]c(=O)n(CCCCC(=O)N3CCN(c4cccc(Cl)c4)CC3)c(=O)c2cc1OCC	.	-	.	5.17µM	2.31µM	.
C[C@H](CO)N1C[C@H](C)[C@@H](CN(C)Cc2ccc(Cl)c(Cl)c2)Oc2c(NC(=O)c3ccncc3)cccc2C1=O	-	-	?	?	20.6µM	-
COC(=O)C1=C(c2cc3ccccc3o2)C[C@@H]2CC[C@H]1N2C	-	-	-	-	-	-
O=c1c2ccccc2nc(/C=C/c2cccnc2)n1Cc1ccccc1	-	10µM	?	23µM	?	?
CC(=O)O[C@H]1CC[C@H]2[C@@H]3CCC4=CC(=O)CCC4=C3C=C[C@]12C	.	.	.	-	?	.
CC(=O)O[C@H]1C2[C@@H](OC(=O)Cc3ccccc3)[C@@H](C)C[C@]2(OC(C)=O)C(=O)/C(C)=C/[C@@H]2[C@H](CC[C@@]13CO3)C2(C)C (stereo not given in full)	.	-	.	.	.	.
Cc1c(F)c(F)c(COC(=O)C2C(/C=C(\Cl)C(F)(F)F)C2(C)C)c(F)c1F (stereo not given)	.	-	.	.	.	.
O=C1CCCCC1CN1CCCCC1 (stereo not given)	.	-	.	-	?	.
CN(C)C(=O)Oc1ccc2nnc3ccnn3c2c1	-	.	-	?	-	-
O=c1[nH]c2ccccc2n1C1CCN(C(c2ccccc2)c2nnnn2-c2ccc3c(c2)OCCO3)CC1 (stereo not given)	.	.	.	18µM	18µM	-
